Structures are written as SMILES. Out of some 39,000 compounds screened, about 3,300 (8.5%) were called active. Shown is part of a subset that was picked to be rich in actives.

In this experiment the test system is HepG2. Kind of experiment: cytotoxicity call (relative viability < 0.9). The following applies: 10 µM.
`C[C@@H]1CN([C@@H](C)CO)C(=O)Cc2cc(NC(=O)C3CCCCC3)ccc2O[C@@H]1CN(C)Cc1ccc(-c2ccccc2)cc1`: the cytotoxicity call is “active”.

In the case of `CN1C(=O)c2cc(NS(C)(=O)=O)ccc2OC[C@@H]2O[C@H](CC(=O)N3CCOCC3)CC[C@@H]21`, the cytotoxicity call was “inactive”.

Turning to `O=C(O)[C@@H]1CCCC[C@@H]1C(=O)N1CCc2ccccc2[C@H]1CN1C(=O)c2ccccc2C1=O.O=C(O)[C@H]1CCCC[C@@H]1C(=O)N1CCc2ccccc2[C@H]1CN1C(=O)c2ccccc2C1=O`, the cytotoxicity call is “inactive”.

Regarding `CC(C)CCC[C@@H](C)[C@H]1CC[C@H]2[C@@H]3C[C@@H](O)[C@@]4(O)C[C@@H](O)CC[C@]4(C)[C@H]3CC[C@]12C` [CHOLESTAN-3beta,5alpha,6beta-TRIOL ], the cytotoxicity call was “active”.

In the case of `C[C@H]1CN([C@@H](C)CO)S(=O)(=O)c2ccc(C#Cc3ccccc3F)cc2O[C@@H]1CN(C)C(=O)c1ccc2c(c1)OCO2`, the cytotoxicity call is “inactive”.

On to `CN(C)C(=O)C[C@@H]1CC[C@@H]2[C@H](COC[C@@H](O)CN2S(=O)(=O)c2ccccc2)O1`, for which the cytotoxicity call was “inactive”.

For `C[C@@H]1CCCCO[C@H](CN(C)Cc2ccc3c(c2)OCO3)[C@H](C)CN([C@H](C)CO)C(=O)c2cc(NC(=O)Nc3ccc(C(F)(F)F)cc3)ccc2O1`, the cytotoxicity call was “active”.

Regarding `C[C@H]1[C@H]([Si](C)(C)F)[C@@H](CCn2cc([C@H](O)c3ccccc3)nn2)O[C@]12C(=O)N(c1ccccc1)c1ccccc12`, the cytotoxicity call was “inactive”.

Turning to `CC(C=CC=C(C)C=CC1=C(C)C(=O)CCC1(C)C)=CC=CC=C(C)C=CC=C(C)C=CC1=C(C)C(=O)CCC1(C)C` [CANTHAXANTHIN (euglenanone) ], the cytotoxicity call is “inactive”.

As to `O=C(N[C@@H]1CC[C@H](CCNS(=O)(=O)c2ccc(F)cc2)O[C@@H]1CO)C1CC1`, the cytotoxicity call is “inactive”.

For the compound `C[C@@H]1CN([C@H](C)CO)C(=O)c2ccccc2-c2ccccc2CO[C@H]1CN(C)C(=O)Nc1ccccc1C(F)(F)F`, the cytotoxicity call was “inactive”.

`Cc1noc(C)c1NC(=O)N[C@@H]1C=C[C@H](CC(=O)N2CCN(C)CC2)O[C@H]1CO`: the cytotoxicity call was “inactive”.

`C[C@@H]1CCCCO[C@H](CN(C)Cc2ccc(C(F)(F)F)cc2)[C@H](C)CN([C@@H](C)CO)C(=O)c2cc(NC(=O)C3CCCCC3)ccc2O1`: the cytotoxicity call is “active”.

For `C[C@@H]1CN([C@H](C)CO)C(=O)c2cc(NS(=O)(=O)c3ccc(Cl)cc3)ccc2O[C@@H](C)CCCCO[C@H]1CN(C)C(=O)Nc1ccc2c(c1)OCO2`, the cytotoxicity call is “inactive”.

For the compound `CO[C@H]1O[C@H](COS(=O)(=O)O)[C@@H](O[C@@H]2O[C@@H](C(=O)O)[C@@H](OC)[C@H](O)[C@H]2OS(=O)(=O)O)[C@H](O)[C@H]1NS(=O)(=O)O`, the cytotoxicity call was “inactive”.

In the case of `C[C@@H]1CCCCO[C@H](CN(C)C(=O)Nc2ccc(C(F)(F)F)cc2)[C@@H](C)CN([C@@H](C)CO)C(=O)c2cc(NS(=O)(=O)c3ccc(Cl)cc3)ccc2O1`, the cytotoxicity call was “inactive”.

As to `N#CCN(CC#N)C(=O)c1ccco1`, the cytotoxicity call was “inactive”.

For the compound `C[C@@H]1CN([C@@H](C)CO)C(=O)Cc2cc(NS(=O)(=O)c3cn(C)cn3)ccc2O[C@@H]1CN(C)S(=O)(=O)c1ccc(Cl)cc1`, the cytotoxicity call was “inactive”.

With `CCOC(=O)c1cc2c(c(-c3ccccc3)n1)[C@@H](CCO[Si](C)(C)C(C)(C)C)N([S@](=O)C(C)(C)C)C2`, the cytotoxicity call is “inactive”.

`C[C@H](CO)N1C[C@H](C)[C@@H](CN(C)Cc2ccncc2)OCCCC[C@H](C)Oc2ccc(NC(=O)NC3CCCCC3)cc2C1=O`: the cytotoxicity call was “inactive”.

As to `NCC(=O)OCc1ccccc1`, the cytotoxicity call was “inactive”.

`C[C@H]1CN([C@@H](C)CO)C(=O)c2cc(N(C)C)ccc2O[C@H]1CN(C)S(=O)(=O)c1ccc(Cl)cc1`: the cytotoxicity call is “inactive”.

Take `C[C@@H]1CN([C@H](C)CO)C(=O)c2cc(NS(=O)(=O)c3ccc(Cl)cc3)ccc2O[C@@H](C)CCCCO[C@H]1CN(C)S(=O)(=O)c1ccc(Cl)cc1`: the cytotoxicity call was “inactive”.

With `COc1ccc(S(=O)(=O)Nc2ccc3c(c2)C(=O)N([C@@H](C)CO)C[C@H](C)[C@H](CN(C)Cc2ccc4c(c2)OCO4)OCCCC[C@@H](C)O3)cc1`, the cytotoxicity call is “inactive”.

Turning to `COc1ccc(S(=O)(=O)Nc2ccc3c(c2)CC(=O)N([C@H](C)CO)C[C@H](C)[C@@H](CN(C)Cc2ccc(Oc4ccccc4)cc2)O3)cc1`, the cytotoxicity call is “inactive”.

Regarding `C[C@@H]1CN([C@H](C)CO)C(=O)Cc2cc(NC(=O)Nc3cccc4ccccc34)ccc2O[C@@H]1CN(C)Cc1ccccc1`, the cytotoxicity call is “active”.

On to `C[C@H](CO)N1C[C@H](C)[C@H](CN(C)S(=O)(=O)c2ccc(Cl)cc2)Oc2ccc(NC(=O)Nc3cccc4ccccc34)cc2CC1=O`, for which the cytotoxicity call is “active”.

In the case of `C[C@H](CO)N1C[C@H](C)[C@H](CN(C)C(=O)Nc2ccc(F)cc2)Oc2c(NC(=O)Nc3cccc4ccccc34)cccc2C1=O`, the cytotoxicity call was “active”.

`CC(C)NC(=O)[C@@H]1c2ccccc2C(=O)N(Cc2cc(C(F)(F)F)cc(C(F)(F)F)c2)[C@H]1c1ccc(CO)cc1`: the cytotoxicity call is “inactive”.

Take `C[C@@H]1CN([C@@H](C)CO)C(=O)c2cccc(NS(C)(=O)=O)c2O[C@H]1CN(C)C(=O)Nc1ccc2c(c1)OCO2`: the cytotoxicity call is “inactive”.

Consider `C[C@H](CO)N1C[C@H](C)[C@@H](CN(C)S(=O)(=O)c2ccc(Cl)cc2)OCCCC[C@H](C)Oc2ccc(NC(=O)Nc3ccc(F)cc3)cc2C1=O`, for which the cytotoxicity call is “inactive”.

`C[C@H](CO)N1C[C@H](C)[C@@H](CN(C)Cc2ccc(Cl)c(Cl)c2)OCCCC[C@H](C)Oc2ccc(NC(=O)Nc3ccc4c(c3)OCO4)cc2C1=O`: the cytotoxicity call was “inactive”.

Regarding `C[C@H](CO)N1C[C@H](C)[C@H](CN(C)C(=O)Nc2ccccc2)Oc2ccc(NC(=O)Nc3ccc(C(F)(F)F)cc3)cc2C1=O`, the cytotoxicity call was “active”.

Turning to `C[C@H](CO)N1C[C@H](C)[C@H](CN(C)C(=O)Nc2ccc3c(c2)OCO3)Oc2cc(C#Cc3cccnc3)ccc2S1(=O)=O`, the cytotoxicity call is “inactive”.

In the case of `C[C@@H]1CN([C@@H](C)CO)C(=O)c2cc(C#C[C@@H](C)O)cnc2O[C@@H]1CN(C)C(=O)CN1CCOCC1`, the cytotoxicity call was “inactive”.

Regarding `COCC(=O)Nc1ccc2c(c1)C(=O)N(C)[C@@H]1CC[C@H](CC(=O)N3CCc4ccccc4C3)O[C@H]1CO2`, the cytotoxicity call is “inactive”.

As to `C[C@@H]1CCCCO[C@@H](CN(C)Cc2ccc(C(=O)Nc3ccccc3N)cc2)[C@@H](C)CN([C@H](C)CO)C(=O)c2cc(NC(=O)c3ccccc3)ccc2O1`, the cytotoxicity call is “active”.

Take `COc1ccc(NC(=O)Nc2ccc3c(c2)C(=O)N([C@@H](C)CO)C[C@@H](C)[C@@H](CN(C)S(=O)(=O)c2ccc(F)cc2)OCCCC[C@@H](C)O3)cc1`: the cytotoxicity call was “inactive”.

As to `C[C@@H]1CN([C@@H](C)CO)C(=O)Cc2cc(NC(=O)Nc3ccc(C(F)(F)F)cc3)ccc2O[C@H]1CN(C)Cc1ccc(C(=O)O)cc1`, the cytotoxicity call is “inactive”.

As for `Cc1noc(C)c1NC(=O)Nc1ccc2c(c1)C(=O)N([C@H](C)CO)C[C@H](C)[C@H](CN(C)S(=O)(=O)c1ccccc1)OCCCC[C@H](C)O2`, the cytotoxicity call is “inactive”.

`COc1ccc(S(=O)(=O)N(C)C[C@H]2Oc3cc(-c4ccccc4OC)ccc3S(=O)(=O)N([C@H](C)CO)C[C@@H]2C)cc1`: the cytotoxicity call was “inactive”.

As to `COc1ccccc1NC(=O)N(C)C[C@H]1Oc2ncc(Br)cc2C(=O)N([C@H](C)CO)C[C@H]1C`, the cytotoxicity call was “inactive”.

Turning to `O=C(OC1Cc2c(O)cc(O)cc2OC1c1cc(O)c(O)c(O)c1)c1cc(O)c(O)c(O)c1` (stereo not drawn), the cytotoxicity call is “inactive”.

Regarding `CC(C)C#Cc1ccc2c(c1)O[C@@H](CN(C)C(=O)Cc1ccccn1)[C@H](C)CN([C@@H](C)CO)S2(=O)=O`, the cytotoxicity call was “inactive”.

In the case of `CC1(C)CCC2(C(=O)O)CCC3(C)C(=CCC4C5(C)CCC(O)C(C)(C)C5CCC43C)C2C1` (stereo not drawn), the cytotoxicity call is “inactive”.

With `COc1ccc(NC(=O)Nc2ccc3c(c2)C(=O)N([C@@H](C)CO)C[C@H](C)[C@@H](CN(C)Cc2ccc(Oc4ccccc4)cc2)O3)cc1`, the cytotoxicity call is “inactive”.

Regarding `COc1ccc2c3c(n(c2c1)C)[C@@H](CO)N(C[C@]13CCN(CC1)Cc1ccccc1F)C(=O)Nc1ccc(cc1)F`, the cytotoxicity call was “active”.

For `C[C@H](CO)N1C[C@H](C)[C@@H](CN(C)S(=O)(=O)c2cccs2)Oc2ccc(NS(=O)(=O)c3ccc(F)cc3)cc2CC1=O`, the cytotoxicity call is “inactive”.

In the case of `O=c1[nH]c2ccccc2c2ccccc12`, the cytotoxicity call was “inactive”.

For the compound `C[C@@H]1CCCCO[C@H](CN(C)C(=O)Nc2ccc(C(F)(F)F)cc2)[C@H](C)CN([C@@H](C)CO)C(=O)c2cc(NC(=O)Nc3ccccc3)ccc2O1`, the cytotoxicity call was “inactive”.

With `CCCCC(=O)OCC(=O)[C@]1(O)Cc2c(O)c3c(c(O)c2[C@@H](O[C@H]2C[C@H](NC(=O)C(F)(F)F)[C@H](O)[C@H](C)O2)C1)C(=O)c1c(OC)cccc1C3=O`, the cytotoxicity call is “active”.

In the case of `COc1cccc(S(=O)(=O)N(C)C[C@@H]2Oc3ncc(C#CCC(C)C)cc3C(=O)N([C@H](C)CO)C[C@H]2C)c1`, the cytotoxicity call was “inactive”.

As for `Cc1ccccc1N1CCN(S(=O)(=O)C[C@]23CC[C@H](C[C@@H]2NC(=O)[C@@H](N)CCS(C)(=O)=O)C3(C)C)CC1`, the cytotoxicity call is “inactive”.

As for `COC(=O)[C@H](Cc1ccccc1)N1CC(/C=C/C2CC2)=C[C@@H]1[C@@H](O)CCn1cc(-c2ccc(C(=O)NO)cc2)nn1`, the cytotoxicity call is “inactive”.

For `Cc1ccc(S(=O)(=O)Nc2ccc3c(c2)CC(=O)N([C@H](C)CO)C[C@@H](C)[C@@H](CN(C)Cc2ccc(Oc4ccccc4)cc2)O3)cc1`, the cytotoxicity call is “active”.

As for `C[C@@H]1CN([C@@H](C)CO)C(=O)c2cc(C#CC3(O)CCCC3)cnc2O[C@@H]1CN(C)C(=O)Cc1cccnc1`, the cytotoxicity call was “inactive”.

For `CC(=O)OC1CCC2(C)C(CCC3C4CC=C(C(C)=O)C4(C)CCC32)C1` (stereo not drawn) [3-beta-ACETOXYALLOPREG-16-EN-20-ONE ], the cytotoxicity call was “inactive”.

Take `C[C@H](CO)N1C[C@H](C)[C@H](CN(C)C(=O)Nc2ccc(C(F)(F)F)cc2)Oc2ccc(NC(=O)Nc3ccc(F)cc3)cc2CC1=O`: the cytotoxicity call is “inactive”.

Turning to `C[C@H](CO)N1C[C@H](C)[C@H](CN(C)S(=O)(=O)c2ccc(F)cc2)Oc2cc(C#Cc3ccc(F)cc3)ccc2S1(=O)=O`, the cytotoxicity call was “inactive”.

On to `C[C@@H](O)CNC(=O)C(=O)NC(C)(C)C`, for which the cytotoxicity call is “inactive”.

As to `COc1ccc(S(=O)(=O)Nc2ccc3c(c2)C(=O)N([C@@H](C)CO)C[C@@H](C)[C@H](CN(C)C(=O)Nc2c(C)noc2C)OCCCC[C@@H](C)O3)cc1`, the cytotoxicity call was “inactive”.

For `COC(=O)[C@H](Cc1ccc(-n2cc(-c3ccc(C(=O)NO)s3)nn2)cc1)N1CC2=C[C@H]([C@@H](O)Cc3ccccc3)n3c(=O)n(C)c(=O)n3[C@@H]2[C@@H](C2CC2)O1`, the cytotoxicity call was “inactive”.

For the compound `CC(=O)O[C@H](C[C@H](O)[C@@](C)(CCC=C(C)C)O[C@H]1O[C@@H](CO)[C@@H](O)[C@@H](O)[C@@H]1O)/C(C)=C/COC[C@@H](O)[C@@H](O)[C@@H](O)[C@@H](O)CO`, the cytotoxicity call is “inactive”.

The values are drawn from the antibiotic and cytotoxicity screens of Wong et al. (2023).
